Source: ChEMBL document CHEMBL3988442, “University of Dundee, Small-Polar-MMV Screening Library” (2021)
Among all 66,000 compounds or so, about 960 (1.5%) showed an effect of 50% or more. The entries come from a sample that favours strong results as a whole.

System: Trypanosoma brucei
Test: Trypanosoma brucei 72 hour study
Format: functional, organism-based
Set-up: scale not given: in the data most compounds retested in dose-response had high values

CNC(=O)CN(C)c1cncc(OCC(C)C)n1
Percent Effect (30 µM, 30.03 µM): -18.74%

CC(C)COc1cncc(N2CCCN(c3ncccn3)CC2)n1
Percent Effect (30.3 µM, […]): -75.77%

CC(C)COc1cncc(N(C)C2CCN(c3ncccn3)CC2)n1
Percent Effect (30.3 µM, […]): 90.23%

CN(C)CCOCc1nnc2n1CCN(Cc1cccs1)CC2.O=C(O)C(F)(F)F.O=C(O)C(F)(F)F
Percent Effect (30.3 µM, […]): -17.71%

Br.Cc1ccccc1OC1CCN(CC(=O)Nc2ccn(C)n2)CC1
Percent Effect (30.3 µM, […]): 12.28%

Cc1ccccc1N1CC2(CCN(S(=O)(=O)c3ccccc3)C2)CC1=O (stereo not drawn)
Percent Effect (30.3 µM, […]): 11.6%

CCOc1cc2c(cc1CN1CCC3(CC1)CNC(=O)C3)CCC2
Percent Effect (30.3 µM, […]): -17.68%

CCOc1cc(Cl)c(CN2CCC3(CCCNC3=O)C2)cc1OC (stereo not drawn)
Percent Effect (30.3 µM, […]): -16.79%

CCOc1cc2c(cc1CN1CCC3(CCCNC3=O)C1)CCC2 (stereo not drawn)
Percent Effect (30.3 µM, […]): 98.93%

O=C(N1CCCC1)N1CCC2(CCN(Cc3ccccn3)C2=O)C1.O=C(O)C(F)(F)F (stereo not drawn)
Percent Effect (30 µM, 30.03 µM): -20.49%

CCN(CC)c1nc(Nc2cccc(C(C)O)c2)nc2ccccc12 (stereo not drawn)
Percent Effect (30 µM, 30.03 µM): 78.38%

CC(O)c1cccc(Nc2nc(NCCO)c3ccccc3n2)c1 (stereo not drawn)
Percent Effect (30 µM, 30.03 µM): 5.503%

CCN(CC)c1nc(Nc2cccc(C(=O)O)c2)nc2ccccc12
Percent Effect (30 µM, 30.03 µM): -36.54%

O=C(O)C(F)(F)F.O=C1NC2(CCN(C(=O)N3CCOCC3)CC2)CC1c1cccnc1 (stereo not drawn)
Percent Effect (30 µM, 30.03 µM): -17.56%

Cc1ccc(-c2nc(CN3CCOC(CN(C)C)C3)co2)cc1 (stereo not drawn)
Percent Effect (10 µM): 5.738%
Percent Effect (30.3 µM, […]): -1.882%

CN1CCOC(CNC(=O)Cc2coc(-c3ccccc3)n2)C1 (stereo not drawn)
Percent Effect (30.3 µM, […]): -0.1289%
Percent Effect (10 mM, 10 mM as filed; unlikely as a test dose): -18.77%

CN1CCOC(CNCc2c(Cl)nc3ccccn23)C1 (stereo not drawn)
Percent Effect (30 µM, 30.03 µM): -12.37%

CN1CCOC(CNCc2coc(-c3cccc(Cl)c3)n2)C1 (stereo not drawn)
Percent Effect (30.3 µM, […]): 98.76%
Percent Effect (10 mM, 10 mM as filed; unlikely as a test dose): -110.4%

Cc1ccc(-c2nc(CNCC3CN(C)CCO3)co2)cc1 (stereo not drawn)
Percent Effect (30.3 µM, […]): 93.13%
Percent Effect (10 mM, 10 mM as filed; unlikely as a test dose): -9.822%

CN1CCOC(CNCc2coc(-c3cccs3)n2)C1 (stereo not drawn)
Percent Effect (30 µM, 30.03 µM): -23.33%

CN1CCOC(CNCc2coc(-c3ccccc3Cl)n2)C1 (stereo not drawn)
Percent Effect (30.3 µM, […]): 54.4%
Percent Effect (10 mM, 10 mM as filed; unlikely as a test dose): -73.24%

CN(C)CC1CN(Cc2coc(-c3ccccc3Cl)n2)CCO1 (stereo not drawn)
Percent Effect (30 µM, 30.03 µM): -2.77%

CN(C)CC1CN(Cc2coc(-c3ccc(Cl)cc3)n2)CCO1 (stereo not drawn)
Percent Effect (10 µM): -46.52%
Percent Effect (30.3 µM, […]): 62.36%

CN(C)CC1CN(Cc2coc(-c3ccccc3)n2)CCO1 (stereo not drawn)
Percent Effect (10 µM): -12.24%
Percent Effect (30.3 µM, […]): 1.121%

CN1CCOC(CNCc2coc(-c3cccc(F)c3)n2)C1 (stereo not drawn)
Percent Effect (30.3 µM, […]): 41.18%
Percent Effect (10 mM, 10 mM as filed; unlikely as a test dose): -36.07%

CN1CCOC(CNCc2coc(-c3ccccc3)n2)C1 (stereo not drawn)
Percent Effect (30 µM, 30.03 µM): -39%

CCCS(=O)(=O)N1C[C@H]2C[C@H](C(=O)N3CCOCC3)[C@@H](C1)O2
Percent Effect (30.3 µM, […]): -5.473%

CN(C)CCOCc1nnc2n1CCN(Cc1ccc(F)cc1)CC2.O=C(O)C(F)(F)F.O=C(O)C(F)(F)F
Percent Effect (30.3 µM, […]): -11.21%

O=C(O)C(F)(F)F.O=C(c1ccco1)N1C[C@H]2CCCN(Cc3ccoc3)[C@H]2C1
Percent Effect (30 µM, 30.03 µM): -0.7502%

CC1c2ncc(Cn3cncn3)n2CCN1CC1CCOCC1.O=C(O)C(F)(F)F (stereo not drawn)
Percent Effect (30.3 µM, […]): -11%

Fc1cccnc1N1CCOCC2(CCCN(c3nncs3)C2)C1.O=C(O)C(F)(F)F (stereo not drawn)
Percent Effect (30 µM, 30.03 µM): 36.62%

CCN(CC)C(=O)CN1CCc2c(nc(C3CCNCC3)nc2NC)C1.Cl
Percent Effect (30.3 µM, […]): -24.06%

CCn1cc(N2Cc3nc(N4CCC(C)CC4)ncc3C2=O)cn1
Percent Effect (30.3 µM, […]): -21.22%

Cc1ccc(-c2nc(CNCC3CN(C)CCO3)cs2)o1 (stereo not drawn)
Percent Effect (30.3 µM, […]): 4.391%

CN1CCOC(CNCc2nc(-c3ccoc3)no2)C1 (stereo not drawn)
Percent Effect (30 µM, 30.03 µM): -7.602%

CN1CCOC(CNCc2coc(-c3ccc(Cl)cc3)n2)C1 (stereo not drawn)
Percent Effect (30.3 µM, […]): 99.53%
Percent Effect (10 mM, 10 mM as filed; unlikely as a test dose): 19.14%

Cc1ccc(-c2nc(CNC3CCc4ncnn4C3)co2)c(C)c1 (stereo not drawn)
Percent Effect (30 µM, 30.03 µM): 30.05%

CN1CCOC(CNCc2csc(C3CCCC3)n2)C1 (stereo not drawn)
Percent Effect (10 µM): -49.15%

Cc1ccc(-c2nc(CNCC3CN(C)CCO3)co2)c(C)c1 (stereo not drawn)
Percent Effect (30.3 µM, […]): 99.99%
Percent Effect (10 mM, 10 mM as filed; unlikely as a test dose): 61.89%

CN(C)CCCN(Cc1cnn(C)c1)Cc1ccco1.O=C(O)CC(O)(CC(=O)O)C(=O)O
Percent Effect (30.3 µM, […]): -23.52%

O=C(O)C(F)(F)F.O=C(O)C(F)(F)F.c1cncc(CN2Cc3nccn3CC(Cn3cccn3)C2)c1 (stereo not drawn)
Percent Effect (30.3 µM, […]): -81.67%

Cc1cc(-c2cnc(N3CCSCC3)nc2C(C)C)on1
Percent Effect (30.3 µM, […]): -15.33%

Cc1noc(C)c1CN1CCOCC12CCN(c1cnccn1)CC2.O=C(O)C(F)(F)F
Percent Effect (30.3 µM, […]): -24.7%

Cc1nc(C)c(C(=O)Nc2cc(N3CCC(C)CC3)ncn2)s1
Percent Effect (30.3 µM, […]): -16.43%

CC1CCN(c2cc(NC(=O)C3CC3)ncn2)CC1
Percent Effect (30.3 µM, […]): 71.79%

Cc1ccccc1NC(=O)Nc1cc(N2CCCC2)ncn1
Percent Effect (30.3 µM, […]): -35.39%

COc1ccc(-c2csc3c2c(N)nc(=O)n3CCCN(C)C)cc1
Percent Effect (30 µM, 30.03 µM): -33.83%

CCCNC(=O)C1CCN(Cc2csc(C(C)(C)C)n2)CC1
Percent Effect (30 µM, 30.03 µM): -44.58%

CCOC(=O)C1CCN(Cc2csc(C(C)(C)C)n2)CC1
Percent Effect (30 µM, 30.03 µM): 96.9%

CN(C)C(=O)C1CCN(Cc2csc(C(C)(C)C)n2)CC1
Percent Effect (10 µM): -5.321%

O=C(Nc1nccs1)C1CCCN1Cc1ccccn1 (stereo not drawn)
Percent Effect (30.3 µM, […]): 98.2%

CC(=O)Nc1cccc(CN2CCCC2C(=O)Nc2nccs2)c1 (stereo not drawn)
Percent Effect (30.3 µM, […]): -3.044%

CCNc1ccnc(CN2CCCC2C(=O)Nc2nccs2)c1 (stereo not drawn)
Percent Effect (30.3 µM, […]): 28.37%

O=C(NC[C@]12COC[C@H]1CN(Cc1cccs1)C2)c1ccsc1.O=C(O)C(F)(F)F
Percent Effect (30 µM, 30.03 µM): 48.3%

O=C(O)C(F)(F)F.c1csc(CN2CCn3c(Cn4cncn4)cnc3C2)c1
Percent Effect (30.3 µM, […]): -144.4%

CC1=N[C@@]2(CC[C@@H]3CN(CC4CC4)C[C@@H]32)C(=O)N1CC1CC1.O=C(O)C(F)(F)F
Percent Effect (30.3 µM, […]): -38.25%

Cc1cnn(CCNCc2nnc(-c3occc3C)o2)c1
Percent Effect (10 µM): -38.66%

O=C(O)C(F)(F)F.O=C(O)C(F)(F)F.c1cnc(N2CCCC3(CCN(c4ncccn4)C3)C2)nc1 (stereo not drawn)
Percent Effect (30 µM, 30.03 µM): -31.26%

O=C(O)C(F)(F)F.c1cnc(N2CCCC3(CCN(CC4CCOC4)CC3)C2)nc1 (stereo not drawn)
Percent Effect (30 µM, 30.03 µM): 56.13%

CN1CCC2(CCCN(c3nccc(C(F)(F)F)n3)C2)CC1.O=C(O)C(F)(F)F
Percent Effect (30.3 µM, […]): 3.781%

O=C(O)C(F)(F)F.O=C(O)C(F)(F)F.c1cnc(N2CCC3(CCN(CC4CCOC4)CC3)CC2)nc1 (stereo not drawn)
Percent Effect (30 µM, 30.03 µM): -26.62%

CC(C)CN1C(=O)C2(CCN(CC3CCOCC3)C2)c2ccccc21.O=C(O)C(F)(F)F (stereo not drawn)
Percent Effect (30.3 µM, […]): -1.145%

CC(C)N1CCC2(CCCN(c3nccc(C(F)(F)F)n3)C2)CC1.O=C(O)C(F)(F)F
Percent Effect (30.3 µM, […]): 63.32%

O=C(O)C(F)(F)F.O=C1CC2(CCN(CC3CCOC3)CC2)c2ccccc2N1CC1CC1 (stereo not drawn)
Percent Effect (30.3 µM, […]): -4.569%

O=C(O)C(F)(F)F.O=C(O)C(F)(F)F.OCCN1CC2(CCN(CC3CC3)CC2)c2ccccc21
Percent Effect (30 µM, 30.03 µM): 101.2%

O=C(O)C(F)(F)F.c1cnc(N2CCC3(CCN(CC4CCOC4)CC3)C2)nc1 (stereo not drawn)
Percent Effect (30 µM, 30.03 µM): -13.94%

O=C(O)C(F)(F)F.c1cnc(N2CC3(CCN(CC4CCOC4)CC3)c3ccccc32)nc1 (stereo not drawn)
Percent Effect (30 µM, 30.03 µM): -50.98%

Cc1ccc(CN2CCC3(C2)C(=O)N(CC2CC2)c2ccccc23)s1.O=C(O)C(F)(F)F (stereo not drawn)
Percent Effect (30.3 µM, […]): 92.57%

Cc1ccc(CN2CCC3(C2)C(=O)N(CC(N)=O)c2ccccc23)s1 (stereo not drawn)
Percent Effect (30 µM, 30.03 µM): -6.982%

Cc1cccc(CN2CCC3(CC2)NC(=O)C[C@H]3c2cnn(C)c2)n1.O=C(O)C(F)(F)F
Percent Effect (30.3 µM, […]): -5.843%

Cc1cc(C)n(CC2CN(c3nnc(C)c(C)c3C#N)CCO2)n1 (stereo not drawn)
Percent Effect (30.3 µM, […]): 5.324%

CC(C)Oc1ncc(C(=O)N2CCC(N(C)C)CC2)cc1Cl
Percent Effect (30.3 µM, […]): 99.1%

CC(c1cn2ncsc2n1)N1Cc2ncccc2C1=O (stereo not drawn)
Percent Effect (30.3 µM, […]): 6.941%

O=C(O)C(F)(F)F.O=C1C[C@H]2[C@@H](CCN2C(=O)Cc2cccs2)N1Cc1ccncc1
Percent Effect (30.3 µM, […]): -0.2658%

CC(=O)Nc1nc(C(=O)NCCOc2ccccc2F)cs1
Percent Effect (30.3 µM, […]): -41.52%

CC(C)CCNC(=O)c1csc(NC2CC2)n1
Percent Effect (30 µM, 30.03 µM): 55.59%

O=C(O)C(F)(F)F.O=C(O)C(F)(F)F.O=C([C@H]1C[C@H]2OCC[C@H]2N(Cc2ccccc2F)C1)N1CCCCO1
Percent Effect (30.3 µM, […]): -61.9%

Cc1cc(CN2CCC(CNS(=O)(=O)c3ccccc3F)CC2)c(C)o1
Percent Effect (30.3 µM, […]): 3.502%

CC(=O)N1CCCCC12CCCN(Cc1ccco1)C2.O=C(O)C(F)(F)F (stereo not drawn)
Percent Effect (30.3 µM, […]): 5.13%

COc1cccc(-c2cc(NCCN(C)C)nc3[nH]ccc23)n1
Percent Effect (30.3 µM, […]): 96.05%

COCCn1cc(NC(=O)NCC2CCN(c3ccccc3)C2)cn1 (stereo not drawn)
Percent Effect (30 µM, 30.03 µM): -68.77%

Cc1ccc(C(=O)NCc2ccnc(C3CCCOC3)n2)s1 (stereo not drawn)
Percent Effect (30.3 µM, […]): 49.43%

CC(C)n1c(=O)nc2n1C(=O)N(c1ccccc1)C2
Percent Effect (30 µM, 30.03 µM): 14.82%

CC(C)N(C)Cc1cnc2n1CCN(C(=O)Cc1ccsc1)C2.O=C(O)C(F)(F)F
Percent Effect (30 µM, 30.03 µM): -22.47%

O=C(c1cc[nH]n1)N1CCCC(c2cc(C(F)(F)F)[nH]n2)C1 (stereo not drawn)
Percent Effect (30.3 µM, […]): 17.05%

CN1CCCC[C@@H]2[C@H]1[C@@H](c1ccccc1)CCN2C(=O)c1ccncc1
Percent Effect (30.3 µM, […]): 2.626%

O=C(CCSc1ccc(F)cc1)N1CCN(c2cnccn2)CC1
Percent Effect (30 µM, 30.03 µM): -62.17%

O=C(NCCc1cccs1)[C@H]1CO[C@H]2CCN(C3CCC3)C[C@H]2C1.O=C(O)C(F)(F)F
Percent Effect (30.3 µM, […]): -77.19%
